Data: PubChem BioAssay
Calls of active or inactive are those of the source. Cut-off read from the data, not from the text of the source, unless noted: active = inhibition above about 33%; inactive = the rest.

Biological target: Steroidogenic factor 1 (Homo sapiens) (UniProt Q13285)
Experiment: SF1 (NR5A1) inverse agonists, counter-screen for LRH-1 inverse agonist project, cell-based, luminescence, high throughput (AID 651614; in the data active = inhibition above about 44%;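 note: cells cotransfected with StAR promoter reporter and SF1 expression vector; 0% = vehicle on cells with receptor and 100% = vehicle on cells lacking receptor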)
Details: cell-based SF1 luciferase reporter, at 3.6 µM, active compounds read high

Sequence of Steroidogenic factor 1 (Homo sapiens) (Q13285 whole entry, looked up): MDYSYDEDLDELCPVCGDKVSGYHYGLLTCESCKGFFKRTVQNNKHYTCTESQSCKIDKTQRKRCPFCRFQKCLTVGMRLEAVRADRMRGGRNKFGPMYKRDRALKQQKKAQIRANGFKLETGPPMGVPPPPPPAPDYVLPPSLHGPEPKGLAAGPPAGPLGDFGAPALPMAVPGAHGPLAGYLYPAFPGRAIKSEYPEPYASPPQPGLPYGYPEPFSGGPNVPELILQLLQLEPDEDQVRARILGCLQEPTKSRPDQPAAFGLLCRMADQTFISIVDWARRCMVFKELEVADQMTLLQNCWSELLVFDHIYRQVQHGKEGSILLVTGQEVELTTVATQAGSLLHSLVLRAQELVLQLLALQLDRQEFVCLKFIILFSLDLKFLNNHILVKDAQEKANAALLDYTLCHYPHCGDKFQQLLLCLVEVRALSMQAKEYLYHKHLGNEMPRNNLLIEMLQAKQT

**Q.** With `COC(=O)CNC(=O)c1nn(-c2cccc(OC)c2)c(=O)c2ccccc12` as the compound, how does the inhibition read?
**A.** 37.3% (inactive)

**Q.** With `CCc1cc(=O)oc2c(C)c(OCC(=O)NCCN3CCOCC3)ccc12` as the compound, how does the inhibition read?
**A.** 30.7% (inactive)

**Q.** For `Cc1onc(-c2ccccc2)c1C(=O)O/N=C(\N)c1ccc([N+](=O)[O-])o1`, which inhibition is on record?
**A.** 61.9% (active)

**Q.** For `Cc1ccc(SCC(=O)Nc2ccc(N3CCOCC3)cc2)c(C)c1`, which inhibition is on record?
**A.** 56.5% (active)

**Q.** With `Cc1nn(Cc2ccc(Cl)cc2)c(C)c1NC(=O)c1noc2c1CCCCC2` as the compound, how does the inhibition read?
**A.** 54.7% (active)

**Q.** Which inhibition does the source give for `CCOc1ccc(NC(=O)CSc2nc3c(c(=O)n2-c2ccccc2OC)SCC3)cc1` here?
**A.** 58.7% (active)

**Q.** Which inhibition does the source give for `C/C(=N\NC(N)=S)c1ccncc1` here?
**A.** 49% (active)

**Q.** Which inhibition does the source give for `CCN(CC)c1nc(C)c(C(C)=O)cc1C#N` here?
**A.** 57% (active)

**Q.** For `Cn1c(=O)oc2cc(NC(=O)CCl)ccc21`, which inhibition is on record?
**A.** 71.3% (active)

**Q.** For `COc1ccc(OC)c(C2C3=C(COC3=O)Nc3cc4c(cc32)OCO4)c1` (stereo not given), which inhibition is on record?
**A.** 41.7% (inactive)

**Q.** For `CCOCC(=O)Nc1cccc(C(=O)OCC)c1`, which inhibition is on record?
**A.** 28.2% (inactive)

**Q.** Which inhibition does the source give for `C=CCNc1nc2c(c(=O)n(C)c(=O)n2C)n1CCCCCC` here?
**A.** 54.9% (active)

**Q.** Which inhibition does the source give for `O=C(c1c(F)c(F)c(F)c(F)c1F)N1CCN(c2cccc(C(F)(F)F)c2)CC1` here?
**A.** 44% (active)

**Q.** For `COc1cc(CCNc2ccc3nnc(-c4ccccc4)n3n2)cc(OC)c1OC`, which inhibition is on record?
**A.** 28.6% (inactive)

**Q.** For `O=C1CCN(CCCN2CCC(=O)N(Cc3ccccc3)C2=S)C(=S)N1Cc1ccccc1`, which inhibition is on record?
**A.** 28.5% (inactive)

**Q.** Which inhibition does the source give for `CCC(C)Nc1nc(-c2cccc(OC)c2O)nc2ccccc12` (stereo not given) here?
**A.** 46.3% (active)

**Q.** Which inhibition does the source give for `O=C(Cc1cccs1)N/N=C\c1ccc([N+](=O)[O-])s1` here?
**A.** 56.4% (active)

**Q.** With `COc1ccc(N2C(=O)C(Cl)=C(N3CCOCC3)C2=O)cc1` as the compound, how does the inhibition read?
**A.** 7.54% (inactive)

**Q.** With `COc1ccc(NC(=O)CSc2nc(N)c(-c3ccccc3)c(=O)[nH]2)cc1` as the compound, how does the inhibition read?
**A.** 57.5% (active)

**Q.** For `Cc1ccc(S(=O)(=O)NCc2ccncc2)c(C)c1C`, which inhibition is on record?
**A.** 59.5% (active)

**Q.** With `COc1cc(C2c3cc4c(cc3OC(NNC(N)=S)C2C)OCO4)cc(OC)c1OC` (stereo not given) as the compound, how does the inhibition read?
**A.** 44.2% (active)

**Q.** With `NC(=S)N/N=C/c1ccc(-c2ccc([N+](=O)[O-])cc2)o1` as the compound, how does the inhibition read?
**A.** 44.5% (active)

**Q.** With `CCOc1ccc(NC(=O)COC(=O)COc2cccc3c2OC(C)(C)C3)cc1` as the compound, how does the inhibition read?
**A.** 60.5% (active)

**Q.** With `O=C(Nc1ccc2c(c1)CCCN2C(=O)c1ccco1)c1cc([N+](=O)[O-])ccc1Cl` as the compound, how does the inhibition read?
**A.** 59.1% (active)

**Q.** For `Cc1cc(NCCCCCCCNc2cc(C)nc3cc([N+](=O)[O-])ccc23)c2ccc([N+](=O)[O-])cc2n1`, which inhibition is on record?
**A.** 40.3% (inactive)

**Q.** For `NC(=S)N/N=C/c1ccc(C(F)(F)F)cc1`, which inhibition is on record?
**A.** 44.6% (active)

**Q.** With `CSc1nc(SCC(=O)NCc2ccco2)c2c3c(sc2n1)COC(C)(C)C3` as the compound, how does the inhibition read?
**A.** 57.6% (active)

**Q.** With `Cc1cc(Br)ccc1NC(=O)CSc1nnc(CN2CCOCC2)n1C` as the compound, how does the inhibition read?
**A.** 42.5% (inactive)

**Q.** With `O=C(c1ccc(=O)n(Cc2ccccc2)n1)N1CCN(C/C=C/c2ccccc2)CC1` as the compound, how does the inhibition read?
**A.** 28% (inactive)

**Q.** For `Nc1nc(-c2ccccc2)c(CCCOc2ccc(NC(=O)CBr)cc2)c(=O)[nH]1`, which inhibition is on record?
**A.** 48.9% (active)

**Q.** With `COc1cc([N+](=O)[O-])ccc1NC(=O)Cn1ccsc1=N` as the compound, how does the inhibition read?
**A.** 57.6% (active)

**Q.** With `CC(=O)Nc1ccc(NC(=O)CSc2nnnn2C2CCCCC2)cc1` as the compound, how does the inhibition read?
**A.** 44.5% (active)

**Q.** For `O=Cc1ccc2c(c1)CCN2Cc1ccccc1`, which inhibition is on record?
**A.** 55.7% (active)

**Q.** For `CCn1c2ccccc2c2cc(C3C(C#N)=C(N)Oc4n[nH]c(COC)c43)ccc21` (stereo not given), which inhibition is on record?
**A.** 51.7% (active)

**Q.** Which inhibition does the source give for `COc1ccc(-c2cc(C(F)F)n3ncc(C(=O)N4CCc5ccccc5C4)c3n2)cc1` here?
**A.** 56.7% (active)

**Q.** Which inhibition does the source give for `Cc1cc(C)c2nc(NC(=O)c3ccc([N+](=O)[O-])o3)sc2c1` here?
**A.** 53.7% (active)

**Q.** With `CCNC(=S)N1CCN(c2nc(CC)nc3sc4c(c23)CCCC4)CC1` as the compound, how does the inhibition read?
**A.** 37.6% (inactive)

**Q.** For `COc1ccccc1N1CCN(C(=O)C2c3ccccc3Oc3ccccc32)CC1`, which inhibition is on record?
**A.** 33.4% (inactive)

**Q.** With `O=C(CN1C(=O)CCC1=O)Nc1ccc(Br)cc1` as the compound, how does the inhibition read?
**A.** 52.2% (active)

**Q.** With `COc1ccc(OC)c(C2NC(=O)c3sc(=S)n(-c4ccccc4)c3N2)c1` (stereo not given) as the compound, how does the inhibition read?
**A.** 45.4% (active)

System: not listed separately
Experiment: VP16 transactivation reporter inhibitors, counter-screen for LRH-1 inverse agonist project, cell-based, luminescence, high throughput (AID 651615)
Details: Gal4-VP16 luciferase reporter cells, at 3.6 µM, active compounds read high

**Q.** Which inhibition does the source give for `COC(=O)CNC(=O)c1nn(-c2cccc(OC)c2)c(=O)c2ccccc12` here?
**A.** -0.96% (inactive)

**Q.** For `CCc1cc(=O)oc2c(C)c(OCC(=O)NCCN3CCOCC3)ccc12`, which inhibition is on record?
**A.** -8.24% (inactive)

**Q.** With `Cc1onc(-c2ccccc2)c1C(=O)O/N=C(\N)c1ccc([N+](=O)[O-])o1` as the compound, how does the inhibition read?
**A.** -9.42% (inactive)

**Q.** Which inhibition does the source give for `Cc1ccc(SCC(=O)Nc2ccc(N3CCOCC3)cc2)c(C)c1` here?
**A.** -1.3% (inactive)

**Q.** Which inhibition does the source give for `Cc1nn(Cc2ccc(Cl)cc2)c(C)c1NC(=O)c1noc2c1CCCCC2` here?
**A.** 18.3% (inactive)

**Q.** With `CCOc1ccc(NC(=O)CSc2nc3c(c(=O)n2-c2ccccc2OC)SCC3)cc1` as the compound, how does the inhibition read?
**A.** -10.6% (inactive)

**Q.** For `C/C(=N\NC(N)=S)c1ccncc1`, which inhibition is on record?
**A.** 3.01% (inactive)

**Q.** With `CCN(CC)c1nc(C)c(C(C)=O)cc1C#N` as the compound, how does the inhibition read?
**A.** 12% (inactive)

**Q.** With `Cn1c(=O)oc2cc(NC(=O)CCl)ccc21` as the compound, how does the inhibition read?
**A.** -65.2% (inactive)

**Q.** For `COc1ccc(OC)c(C2C3=C(COC3=O)Nc3cc4c(cc32)OCO4)c1` (stereo not given), which inhibition is on record?
**A.** 27.9% (inactive)

**Q.** With `CCOCC(=O)Nc1cccc(C(=O)OCC)c1` as the compound, how does the inhibition read?
**A.** 2.72% (inactive)

**Q.** For `C=CCNc1nc2c(c(=O)n(C)c(=O)n2C)n1CCCCCC`, which inhibition is on record?
**A.** 47.2% (active)

**Q.** Which inhibition does the source give for `O=C(c1c(F)c(F)c(F)c(F)c1F)N1CCN(c2cccc(C(F)(F)F)c2)CC1` here?
**A.** 11.4% (inactive)

**Q.** For `COc1cc(CCNc2ccc3nnc(-c4ccccc4)n3n2)cc(OC)c1OC`, which inhibition is on record?
**A.** -65.1% (inactive)

**Q.** Which inhibition does the source give for `O=C1CCN(CCCN2CCC(=O)N(Cc3ccccc3)C2=S)C(=S)N1Cc1ccccc1` here?
**A.** -0.72% (inactive)

**Q.** For `CCC(C)Nc1nc(-c2cccc(OC)c2O)nc2ccccc12` (stereo not given), which inhibition is on record?
**A.** -7% (inactive)

**Q.** For `O=C(Cc1cccs1)N/N=C\c1ccc([N+](=O)[O-])s1`, which inhibition is on record?
**A.** 12.6% (inactive)

**Q.** Which inhibition does the source give for `COc1ccc(N2C(=O)C(Cl)=C(N3CCOCC3)C2=O)cc1` here?
**A.** 7.03% (inactive)

**Q.** For `COc1ccc(NC(=O)CSc2nc(N)c(-c3ccccc3)c(=O)[nH]2)cc1`, which inhibition is on record?
**A.** -7.75% (inactive)

**Q.** For `Cc1ccc(S(=O)(=O)NCc2ccncc2)c(C)c1C`, which inhibition is on record?
**A.** 53.4% (active)

**Q.** With `COc1cc(C2c3cc4c(cc3OC(NNC(N)=S)C2C)OCO4)cc(OC)c1OC` (stereo not given) as the compound, how does the inhibition read?
**A.** 14% (inactive)

**Q.** Which inhibition does the source give for `NC(=S)N/N=C/c1ccc(-c2ccc([N+](=O)[O-])cc2)o1` here?
**A.** 13.5% (inactive)

**Q.** Which inhibition does the source give for `CCOc1ccc(NC(=O)COC(=O)COc2cccc3c2OC(C)(C)C3)cc1` here?
**A.** -1.47% (inactive)

**Q.** For `O=C(Nc1ccc2c(c1)CCCN2C(=O)c1ccco1)c1cc([N+](=O)[O-])ccc1Cl`, which inhibition is on record?
**A.** 33.9% (active)

**Q.** Which inhibition does the source give for `Cc1cc(NCCCCCCCNc2cc(C)nc3cc([N+](=O)[O-])ccc23)c2ccc([N+](=O)[O-])cc2n1` here?
**A.** 39.7% (active)

**Q.** For `NC(=S)N/N=C/c1ccc(C(F)(F)F)cc1`, which inhibition is on record?
**A.** 9.68% (inactive)

**Q.** With `CSc1nc(SCC(=O)NCc2ccco2)c2c3c(sc2n1)COC(C)(C)C3` as the compound, how does the inhibition read?
**A.** 3.39% (inactive)

**Q.** Which inhibition does the source give for `Cc1cc(Br)ccc1NC(=O)CSc1nnc(CN2CCOCC2)n1C` here?
**A.** 0.09% (inactive)

**Q.** For `O=C(c1ccc(=O)n(Cc2ccccc2)n1)N1CCN(C/C=C/c2ccccc2)CC1`, which inhibition is on record?
**A.** 5.07% (inactive)

**Q.** With `Nc1nc(-c2ccccc2)c(CCCOc2ccc(NC(=O)CBr)cc2)c(=O)[nH]1` as the compound, how does the inhibition read?
**A.** -15.6% (inactive)

**Q.** Which inhibition does the source give for `COc1cc([N+](=O)[O-])ccc1NC(=O)Cn1ccsc1=N` here?
**A.** -3.33% (inactive)

**Q.** For `CC(=O)Nc1ccc(NC(=O)CSc2nnnn2C2CCCCC2)cc1`, which inhibition is on record?
**A.** -1.05% (inactive)

**Q.** With `O=Cc1ccc2c(c1)CCN2Cc1ccccc1` as the compound, how does the inhibition read?
**A.** -34.1% (inactive)

**Q.** With `CCn1c2ccccc2c2cc(C3C(C#N)=C(N)Oc4n[nH]c(COC)c43)ccc21` (stereo not given) as the compound, how does the inhibition read?
**A.** 14.3% (inactive)

**Q.** With `COc1ccc(-c2cc(C(F)F)n3ncc(C(=O)N4CCc5ccccc5C4)c3n2)cc1` as the compound, how does the inhibition read?
**A.** -2.06% (inactive)

**Q.** For `Cc1cc(C)c2nc(NC(=O)c3ccc([N+](=O)[O-])o3)sc2c1`, which inhibition is on record?
**A.** -14.5% (inactive)

**Q.** For `CCNC(=S)N1CCN(c2nc(CC)nc3sc4c(c23)CCCC4)CC1`, which inhibition is on record?
**A.** 5.39% (inactive)

**Q.** With `COc1ccccc1N1CCN(C(=O)C2c3ccccc3Oc3ccccc32)CC1` as the compound, how does the inhibition read?
**A.** 39.4% (active)

**Q.** With `O=C(CN1C(=O)CCC1=O)Nc1ccc(Br)cc1` as the compound, how does the inhibition read?
**A.** -3.7% (inactive)

**Q.** Which inhibition does the source give for `COc1ccc(OC)c(C2NC(=O)c3sc(=S)n(-c4ccccc4)c3N2)c1` (stereo not given) here?
**A.** -4.35% (inactive)
